Results filed as inconclusive are left out. The source made the active and inactive calls. How the source made its calls, unless noted: active means hit-call score of the fitted dose curve at least 0.9, where 1 is the maximum; inconclusive means response in the unintended direction; inactive means score below 0.9.
Assays:
[1] = ATG_TCF_b_cat_CIS: Attagene CIS-FACTORIAL HepG2 Assay for human T-Cell-Factor with beta-catenin (TCF/b-cat) (AID 2282965; active means hit-call score of the fitted dose curve at least 0.9, where 1 is the maximum; inactive means score below 0.9); conditions: HepG2 TCF/beta-catenin cis-reporter transcription, actives raise or lower the signal
In short: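 In this cis-format system, transfected HepG2 cells report endogenous transcription factor activity. Readout after 24 h exposure is reporter transcript abundance from RT-PCR and capillary electrophoresis, analysed for gain or loss of signal versus DMSO.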

[2] = ATG_TAL_CIS: Attagene CIS-FACTORIAL HepG2 Assay for human TAL Basal Promoter (AID 2282966; active means hit-call score of the fitted dose curve at least 0.9, where 1 is the maximum; inactive means score below 0.9;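 further: background control endpoint measuring basal TAL promoter reporter mRNA not a specific factor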); conditions: HepG2 Attagene cis-factorial TAL promoter reporter; actives raise or lower the signal
In short: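 Readout: reporter mRNA, fluorescence by CE. System: HepG2, transient multi-reporter transfection, endogenous TF activity. Exposure: 24 h. Analysis: bidirectional, DMSO-normalized; background control.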

[3] = ATG_TGFb_CIS: Attagene CIS-FACTORIAL HepG2 Assay for human Transforming Growth Factor (TGF) (AID 2282967; active means hit-call score of the fitted dose curve at least 0.9, where 1 is the maximum; inactive means score below 0.9); conditions: HepG2 Attagene CIS TGFb reporter, mRNA transcription; actives raise or lower the signal
In short: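 Endogenous TGFB1-linked transcription factor activity read as reporter mRNA via RT-PCR and capillary electrophoresis, 24 h after dosing transiently transfected HepG2 cells. Gain or loss of signal fitted relative to DMSO.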

[4] = ATG_VDRE_CIS: Attagene CIS-FACTORIAL HepG2 Assay for human Vitamin D Receptor Element (VDRE) (AID 2282968; active means hit-call score of the fitted dose curve at least 0.9, where 1 is the maximum; inactive means score below 0.9); conditions: HepG2 VDRE cis-reporter transcription, actives raise or lower the signal
In short: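 HepG2 cells transiently transfected with cis-element reporter units, dosed 24 h; reporter mRNA measured by RT-PCR, 6-FAM labeling, HpaI digestion and capillary electrophoresis. Activity fitted bidirectionally against DMSO baseline.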

[5] = target: Nuclear receptor subfamily 1 group I member 3 (Homo sapiens) (UniProt Q14994); experiment: ATG_CAR_TRANS: Attagene TRANS-FACTORIAL HepG2 Assay for human Constitutive Androstane Receptor (CAR) (AID 2282969); conditions: HepG2 Attagene TRANS-FACTORIAL CAR reporter;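 further: activators raise reporter mRNA above DMSO so AC50 marks induction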
In short: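 HepG2 cells transiently transfected with multiplexed GAL4-UAS reporter units expressing chimeric NR-Gal4 proteins; compound exposure 24 h. Reporter mRNA measured by RT-PCR, 6-FAM labelling, HpaI digestion and capillary electrophoresis; gain-of-signal fitted against DMSO baseline.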

[6] = target: Estrogen receptor (Homo sapiens) (UniProt P03372); experiment: ATG_ERa_TRANS: Attagene TRANS-FACTORIAL HepG2 Assay for human Estrogen Receptor alpha (ERa) (AID 2282970); conditions: HepG2 Attagene TRANS ERa GAL4 reporter, mRNA
In short: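 Transactivation via ERa-Gal4 chimera in HepG2; 24 hour incubation; reporter mRNA detected by fluorescence RT-PCR and capillary electrophoresis.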

[7] = target: X-box-binding protein 1 (Homo sapiens) (UniProt P17861); experiment: ATG_Xbp1_CIS: Attagene CIS-FACTORIAL HepG2 Assay for human X-box Binding Protein 1 (XBP1) (AID 2282972; active means hit-call score of the fitted dose curve at least 0.9, where 1 is the maximum; inactive means score below 0.9); conditions: HepG2 XBP1 cis-element reporter, Attagene multiplex; actives raise or lower the signal
In short: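 HepG2 cells transiently transfected with multiple cis-element reporter units report endogenous TF activity; 24 h exposure, then reporter mRNA measured by RT-PCR, 6-FAM labelling, HpaI digestion and capillary electrophoresis. Bidirectional fitting versus DMSO.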

[8] = target: Androgen receptor (Homo sapiens) (UniProt P10275); experiment: ATG_AR_TRANS: Attagene TRANS-FACTORIAL HepG2 Assay for human Androgen Receptor (AR) (AID 2282973); conditions: HepG2 Attagene TRANS-FACTORIAL AR reporter transcription
In short: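 Transfected HepG2, 24 h treatment, chimeric NR-Gal4 driving GAL4-UAS reporters. mRNA induction by RT-PCR/capillary electrophoresis fluorescence; DMSO as negative control and baseline.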

[9] = ATG_M_19_TRANS: Attagene TRANS-FACTORIAL HepG2 Assay for M19 Transcription Factor (Internal Marker) (AID 2282974); conditions: HepG2 Attagene TRANS-FACTORIAL M19 internal marker reporter
In short: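 Transfected HepG2 (GAL4-UAS MRTUs), 24 h compound, TriZol RNA, DNase-treated RT, reporter PCR, FAM label, HpaI digest, CE fluorescence; gain vs DMSO.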

[10] = ATG_Hpa5_TRANS: Attagene TRANS-FACTORIAL HepG2 Assay for human GAL4-Hpa5 Hepatocyte Transcription Factor Basal Promoter (AID 2282975); conditions: HepG2 Attagene GAL4-Hpa5 transcription reporter;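 further: hits are increases in reporter mRNA over DMSO baseline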
In short: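 Basal-promoter GAL4 background control within the HepG2 trans-factorial panel of transiently transfected reporter units. Reporter mRNA is measured 24 h after dosing by RT-PCR and capillary electrophoresis, fitted for gain of signal versus DMSO.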

[11] = target: Glucocorticoid receptor (Homo sapiens) (UniProt P04150); experiment: ATG_GR_TRANS: Attagene TRANS-FACTORIAL HepG2 Assay for human Glucocorticoid Receptor (GR) (AID 2282978); conditions: HepG2 Attagene TRANS GR reporter, mRNA transcription;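 further: activators score as hits since higher reporter transcript over DMSO is fitted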
In short: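 After 24 h incubation with test chemical, transfected HepG2 cells were lysed for RNA; reporter cDNA was amplified, FAM-labelled, HpaI-digested and sized on a capillary analyser. Signal gain relative to DMSO was scored.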

[12] = target: Oxysterols receptor LXR-alpha (Homo sapiens) (UniProt Q13133); experiment: ATG_LXRa_TRANS: Attagene TRANS-FACTORIAL HepG2 Assay for human Liver X Receptor alpha (LXRa) (AID 2282980); conditions: HepG2 Attagene TRANS reporter, LXRa transactivation
In short: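 Transient HepG2 transfectants, 24 h dosing, RT-PCR/CE mRNA reporter quantitation; gain-of-signal vs DMSO.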

[13] = target: Oxysterols receptor LXR-beta (Homo sapiens) (UniProt P55055); experiment: ATG_LXRb_TRANS: Attagene TRANS-FACTORIAL HepG2 Assay for human Liver X Receptor beta (LXRb) (AID 2282981); conditions: HepG2 Attagene TRANS GAL4-LXRb reporter, mRNA
In short: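 HepG2 cells transiently transfected with multiple reporter transcription units carrying chimeric NR-Gal4 proteins acting on GAL4-UAS reporters; compound exposure 24 h. Reporter mRNA quantified by RT-PCR, 6-FAM labelling, HpaI digestion and capillary electrophoresis; gain of signal versus DMSO.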

[14] = target: Hepatocyte nuclear factor 4-alpha (Homo sapiens) (UniProt P41235); experiment: ATG_HNF4a_TRANS: Attagene TRANS-FACTORIAL HepG2 Assay for human Hepatocyte Nuclear Factor 4 alpha (HNF4a) (AID 2282982); conditions: HepG2 HNF4a transactivation reporter, mRNA readout
In short: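 HepG2 cells transiently transfected with multiplexed GAL4-UAS reporter units responsive to chimeric NR-GAL4 proteins; compound exposure 24 h. Reporter mRNA quantified by RT-PCR, 6-FAM labelling, HpaI digestion and capillary electrophoresis; gain of signal versus DMSO baseline.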

[15] = ATG_M_32_TRANS: Attagene TRANS-FACTORIAL HepG2 Assay for M32 Transcription Factor (Internal Marker) (AID 2282984); conditions: HepG2 Attagene TRANS M32 internal marker reporter
In short: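 HepG2 cells transiently transfected with multiple GAL4-UAS reporter transcription units, dosed for 24 hours; reporter mRNA quantified by RT-PCR, 6-FAM primer extension, HpaI digestion and capillary electrophoresis. Gain-of-signal fitted versus DMSO baseline; internal background-control marker.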

[16] = target: Nuclear receptor subfamily 4 group A member 2 (Homo sapiens) (UniProt P43354); experiment: ATG_NURR1_TRANS: Attagene TRANS-FACTORIAL HepG2 Assay for human Nuclear Receptor Related Protein 1 (NURR1) (AID 2282985); conditions: HepG2 Attagene TRANS reporter, mRNA readout
In short: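 HepG2 cells transiently transfected with GAL4-UAS reporter units and chimeric NR-Gal4 constructs; chemical exposure 24 h. Reporter mRNA quantified by RT-PCR, fluorescent labelling and capillary electrophoresis; gain of signal fitted relative to DMSO baseline.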

[17] = target: Transcriptional activator Myb (Homo sapiens) (UniProt P10242); experiment: ATG_Myb_CIS: Attagene CIS-FACTORIAL HepG2 Assay for human Myeloblastosis (Myb) Proto-Oncogene Transcription Factor (AID 2282986; active means hit-call score of the fitted dose curve at least 0.9, where 1 is the maximum; inactive means score below 0.9); conditions: HepG2 Attagene CIS-FACTORIAL Myb reporter transcription; actives raise or lower the signal
In short: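 After 24 h of compound dosing, total RNA from transfected HepG2 cells is reverse-transcribed and the reporter sequences amplified, labeled and separated by capillary electrophoresis. Values come from bidirectional fitting against DMSO.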

[18] = target: Steroid hormone receptor ERR1 (Homo sapiens) (UniProt P11474); experiment: ATG_ERRa_TRANS: Attagene TRANS-FACTORIAL HepG2 Assay for human Estrogen-Related Receptor alpha (ERRa) (AID 2282971); conditions: HepG2 Attagene TRANS reporter, ERRa transactivation
In short: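 HepG2 cells were transiently transfected with multiple GAL4-UAS reporter units, then dosed with compound for 24 h. Total RNA was reverse-transcribed, reporter cDNA PCR-amplified and fluorescently labelled, and fragments resolved by capillary electrophoresis; induction was compared with DMSO.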

[19] = ATG_GAL4_TRANS: Attagene TRANS-FACTORIAL HepG2 Assay for GAL4 (Internal Marker) (AID 2282976); conditions: HepG2 Attagene TRANS GAL4 internal marker reporter
In short: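 Fluorescence from capillary electrophoresis of labelled RT-PCR products quantifies reporter mRNA induction after 24 h dosing of HepG2 cells carrying transfected GAL4-UAS reporter transcription units. Vehicle DMSO serves as baseline.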

[20] = ATG_M_06_TRANS: Attagene TRANS-FACTORIAL HepG2 Assay for M06 Transcription Factor (Internal Marker) (AID 2282983); conditions: HepG2 Attagene TRANS M06 internal marker reporter;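 further: reporter transcript level by RT-PCR then capillary electrophoresis fluorescence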
In short: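 Measured by capillary electrophoresis of fluorescently labelled RT-PCR products, this endpoint reflects reporter mRNA in HepG2 cells harbouring exogenous NR-GAL4 reporter constructs after 24 h exposure, with DMSO as baseline.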

Measured: AC50

Chain of X-box-binding protein 1 (Homo sapiens) (P17861 whole entry, looked up): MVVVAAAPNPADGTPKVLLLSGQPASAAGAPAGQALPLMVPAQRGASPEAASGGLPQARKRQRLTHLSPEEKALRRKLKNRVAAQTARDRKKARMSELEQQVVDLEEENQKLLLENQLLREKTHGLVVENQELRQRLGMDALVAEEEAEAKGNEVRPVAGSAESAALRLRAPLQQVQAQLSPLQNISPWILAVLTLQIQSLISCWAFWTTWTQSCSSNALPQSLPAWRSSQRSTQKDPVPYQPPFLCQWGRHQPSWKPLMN
Chain of Oxysterols receptor LXR-beta (Homo sapiens) (P55055 whole entry, looked up, the tested form may be a part): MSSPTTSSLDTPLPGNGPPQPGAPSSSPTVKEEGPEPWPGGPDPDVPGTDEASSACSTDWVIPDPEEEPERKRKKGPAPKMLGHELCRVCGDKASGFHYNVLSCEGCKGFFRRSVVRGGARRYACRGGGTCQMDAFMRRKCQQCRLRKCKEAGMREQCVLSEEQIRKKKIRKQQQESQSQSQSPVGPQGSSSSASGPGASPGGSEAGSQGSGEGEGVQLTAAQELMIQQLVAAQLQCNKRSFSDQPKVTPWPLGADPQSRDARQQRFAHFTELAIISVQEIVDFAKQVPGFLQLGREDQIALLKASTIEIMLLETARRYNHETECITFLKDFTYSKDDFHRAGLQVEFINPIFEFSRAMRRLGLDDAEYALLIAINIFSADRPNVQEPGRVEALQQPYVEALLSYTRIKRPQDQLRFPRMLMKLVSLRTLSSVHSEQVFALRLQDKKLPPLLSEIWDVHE
Chain of Nuclear receptor subfamily 1 group I member 3 (Homo sapiens) (Q14994 whole entry, looked up, the tested form may be a part): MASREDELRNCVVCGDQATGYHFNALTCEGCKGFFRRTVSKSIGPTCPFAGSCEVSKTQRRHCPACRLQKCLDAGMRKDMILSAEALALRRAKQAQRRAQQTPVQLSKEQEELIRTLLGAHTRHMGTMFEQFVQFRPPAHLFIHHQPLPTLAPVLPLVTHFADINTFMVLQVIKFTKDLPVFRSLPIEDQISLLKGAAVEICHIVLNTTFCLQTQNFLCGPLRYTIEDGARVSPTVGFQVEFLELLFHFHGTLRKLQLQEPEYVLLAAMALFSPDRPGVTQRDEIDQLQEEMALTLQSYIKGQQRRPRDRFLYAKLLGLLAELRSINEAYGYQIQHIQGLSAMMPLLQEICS
Chain of Transcriptional activator Myb (Homo sapiens) (P10242 whole entry, looked up): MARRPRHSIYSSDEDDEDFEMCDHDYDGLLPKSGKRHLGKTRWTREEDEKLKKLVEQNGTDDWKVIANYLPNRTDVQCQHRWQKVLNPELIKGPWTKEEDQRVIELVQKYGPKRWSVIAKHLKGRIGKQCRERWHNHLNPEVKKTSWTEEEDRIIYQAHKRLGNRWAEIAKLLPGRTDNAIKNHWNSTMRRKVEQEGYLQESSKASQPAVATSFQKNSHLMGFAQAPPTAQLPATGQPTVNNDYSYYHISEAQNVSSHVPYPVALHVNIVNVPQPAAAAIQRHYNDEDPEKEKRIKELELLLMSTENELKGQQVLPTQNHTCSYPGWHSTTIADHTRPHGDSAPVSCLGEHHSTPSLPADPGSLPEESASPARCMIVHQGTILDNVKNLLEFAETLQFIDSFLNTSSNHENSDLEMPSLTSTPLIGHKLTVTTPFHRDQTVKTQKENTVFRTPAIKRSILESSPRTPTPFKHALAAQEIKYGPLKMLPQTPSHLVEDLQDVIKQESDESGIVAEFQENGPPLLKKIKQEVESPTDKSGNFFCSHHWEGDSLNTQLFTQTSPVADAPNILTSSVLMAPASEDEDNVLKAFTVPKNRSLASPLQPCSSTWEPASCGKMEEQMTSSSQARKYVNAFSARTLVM
Chain of Nuclear receptor subfamily 4 group A member 2 (Homo sapiens) (P43354 whole entry, looked up, the tested form may be a part): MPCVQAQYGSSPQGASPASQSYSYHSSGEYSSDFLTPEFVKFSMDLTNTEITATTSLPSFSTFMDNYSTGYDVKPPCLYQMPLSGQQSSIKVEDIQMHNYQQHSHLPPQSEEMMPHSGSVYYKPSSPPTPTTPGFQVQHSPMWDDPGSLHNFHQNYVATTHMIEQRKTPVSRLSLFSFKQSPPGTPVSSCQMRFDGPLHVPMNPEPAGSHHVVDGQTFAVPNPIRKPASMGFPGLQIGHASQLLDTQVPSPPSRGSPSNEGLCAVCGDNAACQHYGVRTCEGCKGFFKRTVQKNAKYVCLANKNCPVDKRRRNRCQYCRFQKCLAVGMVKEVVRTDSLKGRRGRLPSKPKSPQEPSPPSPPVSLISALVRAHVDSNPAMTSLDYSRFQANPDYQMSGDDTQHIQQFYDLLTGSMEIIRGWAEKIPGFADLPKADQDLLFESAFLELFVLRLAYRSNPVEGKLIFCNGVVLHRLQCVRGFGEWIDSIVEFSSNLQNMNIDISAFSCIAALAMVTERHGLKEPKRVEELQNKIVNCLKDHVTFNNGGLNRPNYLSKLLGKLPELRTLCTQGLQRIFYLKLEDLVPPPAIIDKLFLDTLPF
Chain of Glucocorticoid receptor (Homo sapiens) (P04150 whole entry, looked up): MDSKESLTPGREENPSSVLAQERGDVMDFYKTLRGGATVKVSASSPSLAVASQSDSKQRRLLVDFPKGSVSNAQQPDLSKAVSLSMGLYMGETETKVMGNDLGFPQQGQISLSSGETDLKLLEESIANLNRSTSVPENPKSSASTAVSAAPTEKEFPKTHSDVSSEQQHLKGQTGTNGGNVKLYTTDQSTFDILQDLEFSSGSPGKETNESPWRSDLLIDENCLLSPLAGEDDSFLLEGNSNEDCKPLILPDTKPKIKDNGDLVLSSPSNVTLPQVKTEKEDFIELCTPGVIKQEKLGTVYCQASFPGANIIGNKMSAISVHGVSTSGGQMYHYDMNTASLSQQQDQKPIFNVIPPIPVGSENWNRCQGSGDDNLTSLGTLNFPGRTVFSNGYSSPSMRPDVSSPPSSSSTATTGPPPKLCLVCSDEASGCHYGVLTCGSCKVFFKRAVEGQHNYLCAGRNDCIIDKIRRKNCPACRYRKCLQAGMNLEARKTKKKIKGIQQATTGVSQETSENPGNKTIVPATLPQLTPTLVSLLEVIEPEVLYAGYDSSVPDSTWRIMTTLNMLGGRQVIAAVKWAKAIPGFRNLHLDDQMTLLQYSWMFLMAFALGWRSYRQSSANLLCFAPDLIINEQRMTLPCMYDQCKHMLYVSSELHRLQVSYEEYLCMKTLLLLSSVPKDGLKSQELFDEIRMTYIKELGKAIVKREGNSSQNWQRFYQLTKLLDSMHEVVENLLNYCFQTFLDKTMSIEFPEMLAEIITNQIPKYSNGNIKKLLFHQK
Chain of Estrogen receptor (Homo sapiens) (P03372 whole entry, looked up, the tested form may be a part): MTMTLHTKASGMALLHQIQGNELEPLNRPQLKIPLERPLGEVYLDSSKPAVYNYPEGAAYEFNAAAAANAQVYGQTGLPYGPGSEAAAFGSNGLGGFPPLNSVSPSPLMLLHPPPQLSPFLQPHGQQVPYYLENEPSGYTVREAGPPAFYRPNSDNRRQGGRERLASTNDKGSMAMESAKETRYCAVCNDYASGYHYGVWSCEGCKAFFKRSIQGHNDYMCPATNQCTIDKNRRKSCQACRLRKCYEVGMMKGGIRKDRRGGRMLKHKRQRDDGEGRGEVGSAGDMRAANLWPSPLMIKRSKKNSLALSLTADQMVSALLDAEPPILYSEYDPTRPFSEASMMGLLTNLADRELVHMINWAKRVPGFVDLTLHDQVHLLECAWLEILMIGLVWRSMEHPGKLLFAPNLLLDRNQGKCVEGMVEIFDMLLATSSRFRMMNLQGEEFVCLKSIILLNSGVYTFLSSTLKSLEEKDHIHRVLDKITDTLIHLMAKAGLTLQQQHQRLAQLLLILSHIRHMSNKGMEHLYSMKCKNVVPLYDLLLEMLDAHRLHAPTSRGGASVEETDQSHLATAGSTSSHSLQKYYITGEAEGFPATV
Chain of Hepatocyte nuclear factor 4-alpha (Homo sapiens) (P41235 whole entry, looked up, the tested form may be a part): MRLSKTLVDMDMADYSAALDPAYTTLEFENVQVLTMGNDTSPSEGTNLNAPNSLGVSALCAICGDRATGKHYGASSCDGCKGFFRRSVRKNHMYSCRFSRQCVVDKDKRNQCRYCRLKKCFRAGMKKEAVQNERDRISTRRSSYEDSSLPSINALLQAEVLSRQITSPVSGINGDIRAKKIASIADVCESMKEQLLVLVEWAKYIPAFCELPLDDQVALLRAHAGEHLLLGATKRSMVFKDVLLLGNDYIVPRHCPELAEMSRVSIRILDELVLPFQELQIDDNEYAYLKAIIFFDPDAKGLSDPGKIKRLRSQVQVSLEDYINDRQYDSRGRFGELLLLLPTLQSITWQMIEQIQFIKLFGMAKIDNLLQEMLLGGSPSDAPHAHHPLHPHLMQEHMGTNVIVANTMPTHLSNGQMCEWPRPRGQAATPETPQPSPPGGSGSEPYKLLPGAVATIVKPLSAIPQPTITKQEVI
Chain of Oxysterols receptor LXR-alpha (Homo sapiens) (Q13133 whole entry, looked up): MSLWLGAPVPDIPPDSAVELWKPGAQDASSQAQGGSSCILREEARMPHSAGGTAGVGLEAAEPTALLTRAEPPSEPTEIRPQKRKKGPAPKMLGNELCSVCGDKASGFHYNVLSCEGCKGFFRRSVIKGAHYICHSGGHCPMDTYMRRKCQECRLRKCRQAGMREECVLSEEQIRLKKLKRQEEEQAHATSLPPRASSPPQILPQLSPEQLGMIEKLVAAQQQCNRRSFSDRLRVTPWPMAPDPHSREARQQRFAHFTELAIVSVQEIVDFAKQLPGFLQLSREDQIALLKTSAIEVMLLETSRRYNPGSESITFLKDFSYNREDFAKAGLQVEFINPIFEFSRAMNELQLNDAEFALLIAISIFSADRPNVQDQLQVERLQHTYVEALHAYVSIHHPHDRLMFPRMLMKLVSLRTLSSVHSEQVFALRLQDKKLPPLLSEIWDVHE

C#CCN1C(=O)COc2cc(F)c(N3C(=O)C4=C(CCCC4)C3=O)cc21
not listed: [18] | [19] | [20]
inactive: all other assays above

CNC(=O)Oc1ccccc1OC(C)C
not listed: [8] | [10] | [12] | [14] | [15] | [19] | [20]
inactive: all other assays above

COP(=S)(OC)Oc1ccc(SC)c(C)c1
active: [4] 25.7 µM | [6] 18.8 µM | [12] 24.9 µM | [13] 39.3 µM
not listed: [8] | [9] | [18]
inactive: all other assays above
